Test [1] in a line: ATG_TCF_b_cat_CIS: Attagene CIS-FACTORIAL HepG2 Assay for human T-Cell-Factor with beta-catenin (TCF/b-cat) (AID 2282965). The note with it: HepG2 TCF/beta-catenin cis-reporter transcription, actives raise or lower the signal. An outline of the steps: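 Cells of the HepG2 line carry transiently transfected reporter units whose promoters respond to endogenous factors. Twenty-four hours post-dosing, reporter mRNA induction is measured by fluorescent RT-PCR and capillary electrophoresis, with DMSO as baseline.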

Test [2] is described as follows: ATG_TAL_CIS: Attagene CIS-FACTORIAL HepG2 Assay for human TAL Basal Promoter (AID 2282966).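 Note: background control endpoint measuring basal TAL promoter reporter mRNA not a specific factor.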 The note with it: HepG2 Attagene cis-factorial TAL promoter reporter; actives raise or lower the signal. An outline of the steps: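 In this cell-based multiplex, HepG2 liver cells bearing cis-promoter reporter constructs are dosed for 24 hours. Total RNA is reverse-transcribed and amplified, labelled fragments are sized by capillary electrophoresis, and signal changes are fitted bidirectionally versus DMSO.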

Test [3] is described as follows: ATG_TGFb_CIS: Attagene CIS-FACTORIAL HepG2 Assay for human Transforming Growth Factor (TGF) (AID 2282967). The note with it: HepG2 Attagene CIS TGFb reporter, mRNA transcription; actives raise or lower the signal. In outline:
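Cells were dosed for 24 hours, after which total RNA was reverse-transcribed and reporter sequences amplified, labeled and sized by capillary electrophoresis. Activity was fitted in both directions against DMSO.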

The nature of test [4]: ATG_VDRE_CIS: Attagene CIS-FACTORIAL HepG2 Assay for human Vitamin D Receptor Element (VDRE) (AID 2282968). The note with it: HepG2 VDRE cis-reporter transcription, actives raise or lower the signal. In outline: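 Cell-based multiplexed reporter format in human liver HepG2 cells, 24 h post-dose. Fluorescence from capillary electrophoresis of reporter cDNA gives the signal, with DMSO as negative control and baseline.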

In test [5] the target is Estrogen receptor (Homo sapiens) (UniProt P03372). The test is described as follows: ATG_ERa_TRANS: Attagene TRANS-FACTORIAL HepG2 Assay for human Estrogen Receptor alpha (ERa) (AID 2282970; active = hit-call score of the fitted dose curve at least 0.9, where 1 is the maximum). The note with it: HepG2 Attagene TRANS ERa GAL4 reporter, mRNA. An outline of the steps: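 After 24 h of compound treatment, RNA from HepG2 cells bearing transfected GAL4-UAS reporter constructs is converted to cDNA, amplified and fluorescently labelled. Capillary electrophoresis resolves the ERa-linked reporter; DMSO serves as negative control.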
Sequence of Estrogen receptor (Homo sapiens) (P03372 whole entry, looked up, the tested form may be a part): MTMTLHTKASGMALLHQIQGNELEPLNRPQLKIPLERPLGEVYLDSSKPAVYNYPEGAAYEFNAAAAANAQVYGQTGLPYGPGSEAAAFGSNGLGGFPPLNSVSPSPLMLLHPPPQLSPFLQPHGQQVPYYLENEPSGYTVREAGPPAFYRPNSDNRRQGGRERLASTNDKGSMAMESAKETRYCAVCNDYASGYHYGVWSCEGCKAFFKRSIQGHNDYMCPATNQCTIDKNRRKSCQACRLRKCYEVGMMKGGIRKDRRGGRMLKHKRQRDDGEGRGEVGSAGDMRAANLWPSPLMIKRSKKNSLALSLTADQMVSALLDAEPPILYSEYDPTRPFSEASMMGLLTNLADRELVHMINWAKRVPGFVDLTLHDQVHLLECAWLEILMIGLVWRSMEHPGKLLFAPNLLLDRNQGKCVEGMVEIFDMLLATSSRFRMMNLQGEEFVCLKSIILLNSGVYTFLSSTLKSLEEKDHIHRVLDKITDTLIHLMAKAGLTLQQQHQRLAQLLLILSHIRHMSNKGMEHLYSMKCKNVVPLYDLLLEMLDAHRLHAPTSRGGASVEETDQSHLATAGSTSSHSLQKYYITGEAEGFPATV

Test [6] concerns the target X-box-binding protein 1 (Homo sapiens) (UniProt P17861). The test is described as follows: ATG_Xbp1_CIS: Attagene CIS-FACTORIAL HepG2 Assay for human X-box Binding Protein 1 (XBP1) (AID 2282972). The note with it: HepG2 XBP1 cis-element reporter, Attagene multiplex; actives raise or lower the signal. An outline of the steps: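 HepG2, transient MRTU transfection (cis-promoter driven), 24 h compound exposure. Total RNA → oligo(dT) RT → PCR → 6-FAM labeling → HpaI cut → CE. Bidirectional fit vs DMSO.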

Test [7] has as its target Nuclear receptor subfamily 1 group I member 3 (Homo sapiens) (UniProt Q14994). The test is described as follows: ATG_CAR_TRANS: Attagene TRANS-FACTORIAL HepG2 Assay for human Constitutive Androstane Receptor (CAR) (AID 2282969; active = hit-call score of the fitted dose curve at least 0.9, where 1 is the maximum;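 note: activators raise reporter mRNA above DMSO so AC50 marks induction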). Conditions: HepG2 Attagene TRANS-FACTORIAL CAR reporter. An outline of the steps: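 HepG2 cells transiently transfected with GAL4-UAS reporter units; TRANS format reads activity of exogenous chimeric NR-Gal4 protein. After 24 h dosing, reporter mRNA quantified by RT-PCR, 6-FAM labelling and capillary electrophoresis; gain of signal fitted against DMSO.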

In test [8] the target is Androgen receptor (Homo sapiens) (UniProt P10275). The test is described as follows: ATG_AR_TRANS: Attagene TRANS-FACTORIAL HepG2 Assay for human Androgen Receptor (AR) (AID 2282973; active = hit-call score of the fitted dose curve at least 0.9, where 1 is the maximum). The note with it: HepG2 Attagene TRANS-FACTORIAL AR reporter transcription. An outline of the steps: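 Readout is reporter transcript abundance, quantified by fluorescent RT-PCR products separated on capillary electrophoresis. Human HepG2 liver cells carried transiently transfected NR-Gal4 chimera plus GAL4-UAS reporter constructs and were dosed for 24 h; activity scored upward versus DMSO.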
Sequence of Androgen receptor (Homo sapiens) (P10275 whole entry, looked up, the tested form may be a part): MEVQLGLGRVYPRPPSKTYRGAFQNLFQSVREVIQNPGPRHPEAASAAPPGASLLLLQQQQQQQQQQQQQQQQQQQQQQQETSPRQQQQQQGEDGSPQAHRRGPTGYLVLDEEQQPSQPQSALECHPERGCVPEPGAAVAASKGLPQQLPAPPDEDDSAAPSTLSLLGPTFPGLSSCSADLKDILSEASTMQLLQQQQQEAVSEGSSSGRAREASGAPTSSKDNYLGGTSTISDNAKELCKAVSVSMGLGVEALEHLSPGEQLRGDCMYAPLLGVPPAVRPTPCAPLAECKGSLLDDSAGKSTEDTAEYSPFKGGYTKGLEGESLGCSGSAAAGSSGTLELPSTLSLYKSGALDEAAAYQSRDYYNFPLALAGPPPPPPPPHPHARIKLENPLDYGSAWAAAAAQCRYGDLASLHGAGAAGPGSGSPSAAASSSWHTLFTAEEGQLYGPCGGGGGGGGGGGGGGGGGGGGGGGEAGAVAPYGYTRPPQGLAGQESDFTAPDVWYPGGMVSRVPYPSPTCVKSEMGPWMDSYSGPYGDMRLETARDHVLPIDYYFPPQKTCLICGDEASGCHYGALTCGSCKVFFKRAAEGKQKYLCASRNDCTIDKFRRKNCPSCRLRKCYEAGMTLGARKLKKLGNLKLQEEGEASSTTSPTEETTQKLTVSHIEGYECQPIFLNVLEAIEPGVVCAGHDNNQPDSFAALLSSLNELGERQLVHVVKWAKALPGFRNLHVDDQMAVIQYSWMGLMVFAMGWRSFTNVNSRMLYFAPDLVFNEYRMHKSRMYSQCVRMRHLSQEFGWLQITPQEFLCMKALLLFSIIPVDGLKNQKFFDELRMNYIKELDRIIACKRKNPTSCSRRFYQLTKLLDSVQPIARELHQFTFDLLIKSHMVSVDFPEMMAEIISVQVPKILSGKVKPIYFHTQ

A short description of test [9]: ATG_M_19_TRANS: Attagene TRANS-FACTORIAL HepG2 Assay for M19 Transcription Factor (Internal Marker) (AID 2282974; active = hit-call score of the fitted dose curve at least 0.9, where 1 is the maximum). The note with it: HepG2 Attagene TRANS-FACTORIAL M19 internal marker reporter. An outline of the steps: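 Cells: human HepG2, transiently transfected with multiplexed reporter transcription units. Exposure: 24 h. Detection: RT-PCR of reporter mRNA with capillary electrophoresis. Analysis: gain-of-signal vs DMSO.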

The nature of test [10]: ATG_Hpa5_TRANS: Attagene TRANS-FACTORIAL HepG2 Assay for human GAL4-Hpa5 Hepatocyte Transcription Factor Basal Promoter (AID 2282975; active = hit-call score of the fitted dose curve at least 0.9, where 1 is the maximum;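 note: hits are increases in reporter mRNA over DMSO baseline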). Conditions: HepG2 Attagene GAL4-Hpa5 transcription reporter. An outline of the steps: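 Basal-promoter GAL4 background control within the HepG2 trans-factorial panel of transiently transfected reporter units. Reporter mRNA is measured 24 h after dosing by RT-PCR and capillary electrophoresis, fitted for gain of signal versus DMSO.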

Results on eight compounds are retold here after PubChem BioAssay (EPA / NIEHS).

Results filed as inconclusive are left out. The source holds several records for some structures; these can differ, active in one and inactive in another. Activity calls are given as the source filed them. Rule for the calls, unless noted: active = hit-call score of the fitted dose curve at least 0.9, where 1 is the maximum; inactive = score below 0.9.

Sequence of X-box-binding protein 1 (Homo sapiens) (P17861 whole entry, looked up): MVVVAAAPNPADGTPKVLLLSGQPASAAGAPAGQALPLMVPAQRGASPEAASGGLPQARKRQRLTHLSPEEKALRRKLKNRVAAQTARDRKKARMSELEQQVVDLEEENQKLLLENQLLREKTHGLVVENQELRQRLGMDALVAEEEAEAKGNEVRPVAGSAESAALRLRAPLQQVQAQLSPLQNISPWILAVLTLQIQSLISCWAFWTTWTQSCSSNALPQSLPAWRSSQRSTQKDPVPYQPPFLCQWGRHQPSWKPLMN
Sequence of Nuclear receptor subfamily 1 group I member 3 (Homo sapiens) (Q14994 whole entry, looked up, the tested form may be a part): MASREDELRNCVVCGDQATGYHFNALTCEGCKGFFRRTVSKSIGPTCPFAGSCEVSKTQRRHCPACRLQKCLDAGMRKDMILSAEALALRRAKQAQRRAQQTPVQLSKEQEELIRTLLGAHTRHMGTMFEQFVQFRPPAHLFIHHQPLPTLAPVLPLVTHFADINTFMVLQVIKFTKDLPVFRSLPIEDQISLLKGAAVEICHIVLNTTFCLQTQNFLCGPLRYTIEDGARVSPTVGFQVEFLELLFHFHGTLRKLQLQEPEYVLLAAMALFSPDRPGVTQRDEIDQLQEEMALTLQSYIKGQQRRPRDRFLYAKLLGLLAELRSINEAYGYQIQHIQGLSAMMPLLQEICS

Take `O=C(NC(=O)c1c(F)cccc1F)Nc1ccc(OC(F)(F)C(F)OC(F)(F)F)c(Cl)c1` (stereo not given): the call in [1], in [2], in [3], in test [4], in test [5] and in test [6] was inactive.
As to `Cc1[nH]c(=O)n(C(C)(C)C)c(=O)c1Cl`, the compound was called inactive in [1], in test [2], in test [7], in test [5], in [8] and in test [9]. Moreover, the outcome in test [10] was inactive. Also, the results for the AC50 in test [3] and in test [6] were 28.7 µM (active) and 27.4 µM (active), respectively.
`C[C@H]1[C@H](c2ccc(Cl)cc2)SC(=O)N1C(=O)NC1CCCCC1`: the compound was called inactive in test [1], in [2], in [3], in test [7], in test [5] and in test [6]. The call in test [10] was inactive. Besides, the AC50 (as a rule, the concentration at which the activity in the assay is half-maximal) in test [4] was 13.7 µM (active).
`CCOc1nc(NC)nc(NC(=O)NS(=O)(=O)c2ccccc2C(=O)OC)n1`: the compound was called inactive in test [1], in test [2], in test [3], in test [4], in [7] and in test [6]. Moreover, the compound was called inactive in test [9] and in test [10].
Consider `CCCN(CCOc1c(Cl)cc(Cl)cc1Cl)C(=O)n1ccnc1`, for which the outcome in test [1], in [2], in [3], in test [7], in test [6] and in test [9] was inactive. In addition, the outcome in [10] was inactive. Besides, the AC50 in test [6] is 19.5 µM (active).
On to `COC(=O)c1ccccc1S(=O)(=O)NC(=O)Nc1nc(C)nc(OC)n1`, for which the result in test [1], in [2], in test [3], in [4], in test [6] and in test [9] was inactive.
Turning to `CCc1ccc(C(=O)NN(C(=O)c2cc(C)cc(C)c2)C(C)(C)C)cc1`, the call in [1], in [2], in [3], in [5], in test [6] and in test [10] was inactive. Further, the AC50 in [4] was 9.51 µM (active).
`CNC(=O)CSP(=S)(OC)OC`: the outcome in test [1], in test [2], in test [3], in test [4], in test [7] and in test [5] was inactive. Also, the call in [6] and in test [10] was inactive.
